The list is not random: actives were taken first. Their share in the collection is about 2.3%.
M1 PAM parental: nonselective calcium activators in parental CHO-K1 cells, primary screen, counter-screen for M1 PAM project, cell-based, Fluo-8 calcium fluorescence, full deck, 1536-well | ATP EC20; 0% at ATP EC20, 100% at ATP max | activation, % at 3 µM | 360,000 tested, 0.02% active;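 active = activation above the run cutoff, the mean activation of all test compounds plus 3 SD, cut at about 40% in these data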;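 note: peak over basal fluorescence ratio in a 140 s read after ATP addition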
CHRM1 PAM: human M1 muscarinic receptor positive allosteric modulators, primary screen, CHO-K1 cells, Fluo-8 calcium fluorescence, 1536-well; AID 588819, 2011; activation, % at 3 µM; 360,000 tested, 0.088% active; CHO-K1 hM1, ACh EC20; 0% = ACh EC20, 100% = maximal ACh; in the data active = activation above about 19%, passing the limit was not always enough
Target sequence (P11229 whole entry, looked up): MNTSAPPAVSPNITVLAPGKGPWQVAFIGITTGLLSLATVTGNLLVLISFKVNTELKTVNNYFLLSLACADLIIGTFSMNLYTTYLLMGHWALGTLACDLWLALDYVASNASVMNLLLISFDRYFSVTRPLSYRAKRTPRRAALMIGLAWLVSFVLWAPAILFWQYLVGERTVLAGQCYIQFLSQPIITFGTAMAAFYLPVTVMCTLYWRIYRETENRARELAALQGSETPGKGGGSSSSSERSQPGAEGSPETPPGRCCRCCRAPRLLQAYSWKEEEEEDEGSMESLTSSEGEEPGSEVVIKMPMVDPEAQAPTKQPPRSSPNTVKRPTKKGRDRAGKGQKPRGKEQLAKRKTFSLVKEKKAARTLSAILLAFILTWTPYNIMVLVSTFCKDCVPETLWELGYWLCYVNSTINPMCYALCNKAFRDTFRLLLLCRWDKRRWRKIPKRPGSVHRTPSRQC
CHO-K1 Ca antag: M1 antagonist counterscreen hit in parental CHO-K1 cells; 360,000 tested, 0.6% active; AID 602250; ATP-induced calcium, Fluo-8 fluorescence; inhibition, % at 3 µM;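 active = inhibition above a per-plate cutoff, the plate's mean sample inhibition plus 3 SD, cut at about 24% in these data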
M1 ag: human M1 muscarinic receptor agonists, primary screen, Fluo-8 calcium fluorescence, CHO-K1 cells, HTS; Muscarinic acetylcholine receptor M1 (Homo sapiens), P11229; CHO-K1 hM1, agonist mode; 0% DMSO, 100% acetylcholine EC100; activation, % at 3 µM; 360,000 tested, 0.33% active;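 active = activation above the run's mean compound activation plus 3 SD, cut at about 16% in these data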;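 note: peak over basal fluorescence ratio within a 140 s kinetic read after compound addition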
CHO-K1 Ca ag: counter-screen for M1 agonists: effect in parental CHO-K1 cells | Fluo-8 calcium fluorescence; scaled to maximal ATP response, vehicle zero | activation, % at 3 µM | 360,000 tested, 0.48% active | AID 602248, 2012; in the data active = activation above about 15%;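 note: untransfected CHO-K1 host cells lacking M1 receptor as counterscreen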
CHRM1 antagonist: human M1 muscarinic receptor antagonists, primary screen, CHO-K1 cells, Fluo-8 calcium fluorescence, 1536-well. Muscarinic acetylcholine receptor M1 (Homo sapiens), P11229. CHO-K1 hM1, ACh EC80 antagonist. inhibition, % at 3 µM. 360,000 tested, 1.3% active;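 active = percent inhibition above its own plate's cutoff, namely the mean of that plate's compound wells plus 3 SD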;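 note: peak over basal fluorescence ratio during 140 s after agonist addition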
Numbers stand for hits; i = inactive; nt = no result shown.

SMILES	M1 PAM parental	CHRM1 PAM	CHO-K1 Ca antag	M1 ag	CHO-K1 Ca ag	CHRM1 antagonist
CCN(Cc1ccccc1)C(=O)c1nn(-c2ccc(OC)cc2)c(=O)c2c1c1ccccc1n2C	i	i	i	i	i	23
O=C(CCS(=O)(=O)c1ccc(Br)cc1)Nc1ccccn1	i	i	24	i	i	i
COc1ccc2nc(C)cc(N3CCN(S(=O)(=O)c4ccccc4F)CC3)c2c1	i	i	i	i	i	i
COc1cccc(C(CNC(=O)C(c2ccccc2)c2ccccc2)N(C)C)c1 (stereo unspecified)	i	i	i	i	i	55
CC(C)=CCN1CCN(C/C(Cl)=C/c2ccccc2)CC1CCO (stereo unspecified)	i	i	i	i	i	i
CCN(CC)CCC(O)(c1ccccc1)C1CCCCC1 (stereo unspecified)	i	i	i	i	i	100
COCCCNc1nc(N)c([N+](=O)[O-])c(Nc2ccccc2OC)n1	i	i	i	i	20	i
COc1ccc(NC2=Nc3cccc4cccc2c34)cc1	i	i	i	19.1	i	i
CCOC(=O)N1CCC(NC(=O)c2cc(C(=O)NCc3ccc(F)cc3)ccc2CO)CC1	i	i	i	i	i	i
Cc1cc(C(=O)NCc2ccc3c(c2)OCO3)ccc1[N+](=O)[O-]	i	i	i	i	22.5	i
CCN(Cc1ccc(C#CCCO)cc1)CC1CCCN(CCc2cccc(F)c2)C1 (stereo unspecified)	i	i	i	i	i	52
COc1cc(/C=C2/S/C(=N/S(=O)(=O)c3ccccc3)NC2=O)c([N+](=O)[O-])cc1OC	i	i	i	i	i	i
Cc1ccc(CC(=O)N(C)CC(=O)Nc2ccc(N3CCOCC3)cc2)cc1C	i	i	25	i	i	i
O=C(NCc1cccnc1)C(=O)NCC1OCCN1S(=O)(=O)c1ccccc1 (stereo unspecified)	i	i	i	i	i	i
CC(=O)c1ccc(N2CCN(C(=O)c3nn(C)c4c3CS(=O)(=O)c3ccccc3-4)CC2)cc1	i	i	i	i	16	i
CCCCOc1cccc(C(=O)Nc2ccc(N3CCN(CC)CC3)cc2)c1	i	i	i	i	i	75.2
CC(C)NC(=O)COc1nncc2ccccc12	i	i	i	i	i	i
OCCC1CN(Cc2ccsc2)CCN1C1CCCC1 (stereo unspecified)	i	i	i	i	i	43.1
NC(=O)C1=NOC(CNc2ncc(C(F)(F)F)cc2Cl)C1 (stereo unspecified)	i	i	i	i	i	i
CCN(CC)CCNC(=O)c1ccc(NC(=O)c2ccc(S(=O)(=O)N3CCCCCC3)cc2)cc1	i	i	i	i	i	i
COc1ccccc1OCCC(=O)OCC(=O)NC(C)c1ccccc1 (stereo unspecified)	i	i	i	i	i	i
CC(=O)N1CCN(C(=O)c2[nH]c(C(F)(F)F)nc2-c2ccccc2)CC1	i	i	i	i	i	i
Cc1cc(SCn2nnc3ccccc3c2=O)nc2ccccc12	i	i	i	i	i	i
CC(=O)c1cccc(CN2CCC(C(=O)Nc3ccc(Oc4cccnc4)cc3)CC2)c1	i	i	i	i	i	29.5
Cc1cc(C)nc(N/N=C/c2cn[nH]c2-c2ccc(F)cc2)n1	i	i	i	i	18	i
SMILES	M1 PAM parental	CHRM1 PAM	CHO-K1 Ca antag	M1 ag	CHO-K1 Ca ag	CHRM1 antagonist
O=C(Nc1ccc(Cl)cc1)N1CCN(c2ccc3nnc(-c4ccc(F)cc4)n3n2)CC1	i	i	i	i	i	42
CCC(c1nnnn1Cc1cccs1)N1CCN(c2nc3ccccc3s2)CC1 (stereo unspecified)	i	nt	47.6	i	i	i
OCCNC(=S)NCCc1ccccc1	i	i	i	i	i	i
Cc1onc(-c2ccccc2)c1C(=O)Nc1ncc([N+](=O)[O-])s1	i	i	i	i	16.4	i
Cc1ccc([N+](=O)[O-])c(OCCN2CCCCCC2)c1	i	i	i	i	16.2	i
CCc1ccc(NC(=O)c2cc(S(=O)(=O)N3CCCC3)c[nH]2)cc1	i	i	i	i	i	i
COc1ccc(CNC(=O)COC(=O)c2ccc(F)c(S(=O)(=O)N3CCCCC3)c2)cc1OC	i	i	i	i	i	i
Oc1ccccc1N=Cc1c(O)ccc2ccccc12	i	i	i	22	i	i
O=C(COc1ccc2ccccc2c1)Nc1ccncc1	i	i	24	i	i	i
Cc1ccc2c(c1)[C@H]1[C@H](CO2)[C@H](c2ccccc2)[C@]2(C)C(=O)Nc3ccccc3C(=O)N12	i	i	i	i	i	86.5
CC(=O)Nc1cccc(C(=O)/C=C/c2ccc(N(C)C)cc2)c1	i	i	44	113	87	55
CN(c1ccccc1)S(=O)(=O)c1cccc(NC(=O)COc2cccc([N+](=O)[O-])c2)c1	i	i	i	i	i	i
O=C(CSc1nnc(SCc2ccccc2)s1)NNC(=S)Nc1ccccc1	i	i	28.8	i	i	i
COc1ccc(-c2csc(C(C)(O)c3ccc(F)c(F)c3)n2)cc1 (stereo unspecified)	i	i	i	i	i	i
CC(O)c1nc2ccccc2n1C/C=C/c1ccccc1 (stereo unspecified)	i	i	i	i	i	i
CC(=O)NS(=O)(=O)c1ccc(NC(=O)CSc2ccc(C)cc2)cc1	i	i	i	i	i	i
O=c1c2cc(NC(=S)NCCCN3CCC(Cc4ccccc4)CC3)ccc2nc2n1CCCCC2	i	i	i	i	i	67
CCn1cnc2cc(NS(=O)(=O)c3ccc(OC)c(OC)c3)ccc21	i	i	i	i	i	i
CCOC(=O)C1CCCN(Cc2nc(N)nc(Nc3ccccc3)n2)C1 (stereo unspecified)	i	i	i	31	i	i
CCN(CC)c1ccc(C2C(C(=O)OCCOC(C)C)=C(C)NC3=C2C(=O)CCC3)cc1 (stereo unspecified)	i	i	i	i	i	90.1
Cc1cc(C)c(NC(=O)C2CCCN2CCO)c(C)c1 (stereo unspecified)	i	i	i	i	i	i
COc1ccc(CCNC(=O)C2CC2)cc1	i	i	27.9	i	i	i
COC(=O)c1[nH]c2cccc(OC)c2c1NC(=O)CN(C)CC1OCCO1	i	i	23.7	i	i	i
O=S(=O)(NC1CCN(Cc2ccccc2)CC1)c1ccc2ccccc2c1	i	i	i	i	i	i
Cc1nn(C(=O)CNS(=O)(=O)c2ccccc2)c(C)c1Sc1ccc(Cl)cc1	i	i	i	i	i	i

Screening results deposited in PubChem by The Scripps Research Institute Molecular Screening Center.
